Measurements from PubChem BioAssay.
Where “and” joins values, the source holds several entries; their conditions need not be identical. Equal values may be shown once. Calls of active or inactive are those of the source. Unless noted, no stated cut-off is given here; in the data, active means parasite load remaining mostly below about 12% (no sharp cut-off); inactive means mostly above about 10%. Square brackets hold non-standard residues; d marks the D form. Peptide text beside a SMILES is read from it. Orn = NCCC[CH](N)C(=O)O

Legend:
[1] = liver-stage malaria parasite growth inhibition, primary screen, cell-based, HepG2, luciferase luminescence, HepG2 viability (AID 624349);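 further: 100% = mean of DMSO negative control wells on the same plate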; details: P. berghei liver stage in HepG2, luciferase luminescence, concentration not given here; parasite load remaining: stronger effect = lower value; viability: measured here: HepG2 viability without parasites
[2] = differential killing of epithelial or mesenchymal cells, primary screen, imaging, PC-3E GFP, TEM4-18 mCherry, co-culture (AID 1345086;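 active means compounds killing one labelled cell type while sparing the other, by normalised counts and ratio limits, not self-fluorescent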;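 on all read-outs here: cells exposed to compound for 72 h before imaging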;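 on red/green cell ratio (normalised): normalised mesenchymal count divided by normalised epithelial count so high means epithelial killing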); details: imaging cell counts, at 1 µM; for red/green cell ratio (normalised): actives lie on both sides, counts scaled to control wells, 1 = unselective
[3] = sensitizers of A549 cells to miR-34 induction, primary screen, imaging, A549 dox-inducible miR-34, nuclei and caspase counts (AID 1347080;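 active means compounds whose cell count with miR-34 switched on is under 0.7 times the count with it off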); details: A549 miR-34 inducible, Hoechst nuclei count, 48 h
[4] = phospholipid biosynthesis inhibitors in animal cells, primary screen, cell-based, LOPAC library, screen 4 (AID 1347384; call rule not given here); details: phospholipid biosynthesis inhibition screen, at 10 µM
[5] = molecular target: Mitogen-activated protein kinase 7 (Homo sapiens) (UniProt Q13164); assay: ERK5 transactivation activators in reporter cells, primary screen, cell-based, HTS (AID 1508626;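 active means luciferase signal above three times the same-plate solvent-only control wells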;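 further: luciferase driven by Gal4-ERK5 fusion binding five Gal4 sites before minimal TATA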); details: HeLa Gal4-ERK5 transactivation, 18 h, at 5 µM, stronger effect = higher value
[6] = survival rescue of mitochondrial mutant cells in low glucose, primary screen, MELAS cybrids, Rieske KO mouse fibroblasts, CellTiter-Glo (AID 1508586;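 active means mean z-score across replicates of 1.96 or higher in either the MELAS or the Rieske mutant cell line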;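 further: z relative to plate mean and SD of compound and empty wells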)
[7] = measured here: epithelial PC-3E GFP cell survival
[8] = measured here: mesenchymal TEM4-18 mCherry cell survival
[9] = stronger effect = lower value, cell number ratio, induced over uninduced
[10] = measured here: relative caspase fold change +Dox/-Dox
[11] = measured here: total cells with miR-34 induction, stronger effect = lower value
[12] = measured here: total cells without miR-34 induction

Chain of Mitogen-activated protein kinase 7 (Homo sapiens) (Q13164 whole entry, looked up, the tested form may be a part): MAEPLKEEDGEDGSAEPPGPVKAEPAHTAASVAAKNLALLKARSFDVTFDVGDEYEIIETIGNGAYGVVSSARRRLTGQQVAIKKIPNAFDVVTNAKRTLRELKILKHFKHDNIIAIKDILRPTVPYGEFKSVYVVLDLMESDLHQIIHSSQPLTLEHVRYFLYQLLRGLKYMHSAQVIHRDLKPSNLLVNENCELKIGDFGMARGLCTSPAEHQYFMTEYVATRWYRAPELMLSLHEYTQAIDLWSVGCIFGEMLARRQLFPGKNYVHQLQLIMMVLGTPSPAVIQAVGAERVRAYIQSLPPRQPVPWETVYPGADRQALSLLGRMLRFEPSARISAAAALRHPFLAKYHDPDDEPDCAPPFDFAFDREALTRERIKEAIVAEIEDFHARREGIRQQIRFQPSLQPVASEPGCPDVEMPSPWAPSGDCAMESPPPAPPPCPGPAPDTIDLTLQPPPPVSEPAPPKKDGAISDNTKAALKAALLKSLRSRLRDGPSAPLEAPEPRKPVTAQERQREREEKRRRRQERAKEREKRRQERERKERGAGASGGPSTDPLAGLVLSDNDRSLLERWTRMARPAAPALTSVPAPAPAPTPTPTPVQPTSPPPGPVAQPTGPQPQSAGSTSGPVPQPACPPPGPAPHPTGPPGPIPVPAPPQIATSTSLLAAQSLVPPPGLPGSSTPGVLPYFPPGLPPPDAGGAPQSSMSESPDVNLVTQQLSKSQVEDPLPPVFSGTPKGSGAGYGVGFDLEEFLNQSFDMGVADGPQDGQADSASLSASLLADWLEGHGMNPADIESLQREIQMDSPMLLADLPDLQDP

Row | Structure (SMILES) | parasite load remaining [1] | viability [1] | red/green cell ratio (normalised) [2] | normalised cell number [2, 7] | normalised cell number [2, 8] | fold change [3, 9] | fold change [3, 10] | cell count [3, 11] | cell count [3, 12] | outcome [4] | luciferase signal [5] | z-score ([6]; MELAS cybrid survival, CellTiter-Glo 48 h, stronger effect = higher value) | z-score ([6]; Rieske KO mouse fibroblast survival, CellTiter-Glo 72 h)
1 | CC(C)CC1NC(=O)C(CCCN)NC(=O)C(C(C)C)NC(=O)C(Cc2ccc(O)cc2)NC(=O)C(CCC(=O)O)NC(=O)C(CC(=O)O)NC(=O)C(Cc2ccccc2)NC(=O)C(Cc2ccccc2)NC(=O)C2CCCN2C(=O)C(Cc2ccccc2)NC1=O (stereo unspecified) (cyclo(DEYV[Orn]LFPFF); configuration not given here) | 7.69% (inactive) and 0.08% (inactive) | 49.2% and 36.8% | 0.75 (inactive) | 0.47 | 0.35 | 1.12 (inactive) | 0.824 | 1510 | 1350 |  |  |  | 
2 | O=C(OC[C@H]1O[C@H](OC(=O)c2cc(O)c(O)c(OC(=O)c3cc(O)c(O)c(O)c3)c2)[C@H](OC(=O)c2cc(O)c(O)c(OC(=O)c3cc(O)c(O)c(O)c3)c2)[C@@H](OC(=O)c2cc(O)c(O)c(OC(=O)c3cc(O)c(O)c(O)c3)c2)[C@@H]1OC(=O)c1cc(O)c(O)c(OC(=O)c2cc(O)c(O)c(O)c2)c1)c1cc(O)c(O)c(OC(=O)c2cc(O)c(O)c(O)c2)c1 | 58.2% (inactive) and 73.8% (inactive) | 119% and 101% | 1.23 (inactive) | 1.24 | 1.52 | 0.602 (active) | 1.46 | 4260 | 7070 |  |  |  | 
3 | O=C1[C@H](CCC(O)c2ccc(F)cc2)[C@@H](c2ccc(O)cc2)N1c1ccc(F)cc1 (stereo partly specified) | 127% (inactive) and 58.1% (inactive) | 82.3% and 90.7% | 1.19 (inactive) | 0.87 | 1.03 | 0.905 (inactive) | 1.79 | 11700 | 12900 |  |  |  | 
4 | CC(C)C1CCC(C(=O)N[C@@H](Cc2ccccc2)C(=O)O)CC1 (stereo partly specified) | 74.2% (inactive) and 53.3% (inactive) | 105% and 113% | 0.92 (inactive) | 1.14 | 1.05 | 0.867 (inactive) | 4.55 | 11100 | 12800 |  |  |  | 
5 | CC1=C(C(=O)O)N2C(=O)[C@@H](NC(=O)[C@H](N)C3=CCC=CC3)C2SC1 (stereo partly specified) | 74.8% (inactive) and 68.7% (inactive) | 77.3% and 102% | 1 (inactive) | 1.13 | 1.14 | 0.89 (inactive) | 4.9 | 11000 | 12400 |  |  |  | 
6 | CC(=O)OC1CCC2C3CCc4cc(O)ccc4C3CCC12C (stereo unspecified) | 37.6% (inactive) and 33.6% (inactive) | 66.8% and 98% | 0.88 (inactive) | 1.2 | 1.05 | 0.907 (inactive) | 3.29 | 8630 | 9520 |  |  |  | 
7 | C/C=C\C1=C(C(=O)O)N2C(=O)C(NC(=O)C(N)c3ccc(O)cc3)C2SC1 (stereo unspecified) | 117% (inactive) and 53.4% (inactive) | 69.3% and 102% | 1.07 (inactive) | 0.97 | 1.04 | 0.891 (inactive) | 4.02 | 11600 | 13100 |  |  |  | 
8 | CC(C)CCCC(C)[C@H]1CCC2C3CC=C4C[C@@H](O)CC[C@]4(C)C3CC[C@@]21C (stereo partly specified) | 39.9% (inactive) | 101% | 1.04 (inactive) | 1.14 | 1.19 | 0.96 (inactive) | 2.49 | 12300 | 12900 |  |  |  | 
9 | CC(C)=CCC/C(C)=C/COc1ccc2ccc(=O)oc2c1 |  |  | 1.07 (inactive) | 0.93 | 0.99 |  |  |  |  | inactive | 76 AU (inactive) |  | 
10 | CCCCCCCCCCCCCCCC(=O)OC[C@H](NC(=O)C(Cl)Cl)[C@H](O)c1ccc([N+](=O)[O-])cc1 | 77.1% (inactive) | 134% | 1.04 (inactive) | 1.01 | 1.06 | 0.906 (inactive) | 2.23 | 10500 | 11500 |  |  |  | 
11 | C[C@H](N[C@@H](CCc1ccccc1)C(=O)O)C(=O)N1CCC[C@H]1C(=O)O |  |  | 0.88 (inactive) | 1.17 | 1.03 |  |  |  |  |  |  | 0.249 (inactive) | -0.206
12 | CC(=O)OCC(=O)[C@@]1(O)CCC2C3CCC4=CC(=O)CC[C@]4(C)[C@@]3(F)[C@@H](O)C[C@@]21C (stereo partly specified) | 127% (inactive) and 70.7% (inactive) | 75.9% and 93.9% | 1.57 (inactive) | 0.85 | 1.34 | 0.879 (inactive) | 1.47 | 6890 | 7830 |  |  |  | 
13 | CC(C)(C)NCC(O)COc1cccc2c1CCCC2=O (stereo unspecified) | 76.4% (inactive) | 103% | 1.02 (inactive) | 1.01 | 1.03 | 0.83 (inactive) | 2.71 | 11300 | 13600 |  |  |  | 
14 | COc1cc([C@@H]2c3cc4c(cc3C(OC3O[C@@H]5COC(C)O[C@H]5[C@H](O)[C@H]3O)C3COC(=O)[C@@H]32)OCO4)cc(OC)c1O (stereo partly specified) | 116% (inactive) and 63.3% (inactive) | 71.1% and 87.6% | 0.85 (inactive) | 0.36 | 0.31 | 0.832 (inactive) | 1.86 | 3220 | 3870 |  |  |  | 
15 | OC[C@H]1OC([S-])[C@H](O)[C@@H](O)[C@@H]1O.[Au+] (stereo partly specified) | 51.4% (inactive) | 97.6% | 0.82 (inactive) | 1.15 | 0.95 | 0.865 (inactive) | 2.52 | 9290 | 10700 |  |  |  | 
16 | CC(CCC(=O)O)[C@H]1CCC2C3C(=O)C[C@@H]4CC(=O)CC[C@]4(C)C3CC(=O)[C@@]21C (stereo partly specified) | 50.2% (inactive) | 81.3% | 1.13 (inactive) | 0.93 | 1.05 | 0.923 (inactive) | 1.77 | 11900 | 12900 |  |  |  | 
